# Assay results from PubChem BioAssay (NCATS).
# “And” between values parts separate entries of the source, which are not always exact repeats. Equal values may be shown once. Results filed as inconclusive are left out. Entries that show only a call come without a potency. The source made the active and inactive calls. Unless noted, calls follow the shape of the full dose curve.
# How the values were obtained:
# [1] = qHTS for Inhibitors of the Functional Ribonucleoprotein Complex (vRNP) of Lassa (LASV) Arenavirus: LASV Primary Screen - GLuc reporter signal (AID 1347082; calls by dose curve; tested in HEK293 reporter line; also: nearly all actives have a fitted effect of over 60% in size; also: potency is read from the fitted curve at half-maximal effect)
# [2] = target: Nucleoprotein (Lymphocytic choriomeningitis virus (strain Armstrong)) (UniProt P09992); assay: qHTS for Inhibitors of the Functional Ribonucleoprotein Complex (vRNP) of Lymphocytic Choriomeningitis Arenaviruses (LCMV): LCMV Primary Screen - GLuc reporter signal (AID 1347086); also: nearly all actives have a fitted effect of over 70% in size; also: potency is read from the fitted curve at half-maximal effect
# [3] = qHTS for Inhibitors of the Functional Ribonucleoprotein Complex (vRNP) of Lymphocytic Choriomeningitis Arenaviruses (LCMV): Viability assay - alamar blue signal for LCMV Primary Screen (AID 1347085; calls by dose curve; tested in HEK293 reporter line; also: nearly all actives have a fitted effect of over 80% in size; also: potency is read from the fitted curve at half-maximal effect)
# [4] = Cytotoxicity counterscreen for inhibitors of SARS-CoV-2 cell entry (AID 1645845); also: nearly all actives have a fitted effect of over 50% in size
# Method in brief: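 HEK293-ACE2 cells (Expi293F stably expressing human ACE2) seeded overnight, then compound for 1 h plus 48 h at 37C. Viability as ATP content by luminescence; normalized to wells with cells and media-only wells.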
# [5] = Primary qHTS to identify inhibitors of SARS-CoV-2 cell entry (AID 1645846); details: activity change, negative = inhibition: at 57.1 µM (top of the series) unless noted; also: nearly all actives have a fitted effect of over 45% in size; also: potency is read from the fitted curve at half-maximal effect
# Method in brief: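 Entry measured by luciferase signal 48 h after adding SARS-CoV-2-S pseudotyped MLV particles to HEK293-ACE2 cells preincubated 1 h with compounds. Normalisation: bald particles and spike particles.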
# [6] = Confirmatory qHTS for VERO E6 Cytotoxicity Assay: Counterscreen for SARS-CoV-2 CPE Assay (AID 1508605); also: potency is read from the fitted curve at half-maximal effect; nearly all actives have a fitted effect of over 60% in size
# [7] = qHTS Assay for Lipid Storage Modulators (AID 1519); details: Drosophila S3 cells, BODIPY lipid droplet/cell ratio, laser cytometry, cells loaded with oleic acid
# Method in brief: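 Cells seeded at 5,000 per well were treated with compounds over a concentration series and loaded with oleic acid (400 uM, as added). Lipid droplet fluorescence (488 nm excitation, 500-530 nm channel) was read by laser-scanning cytometry and normalized to 20 uM Triacsin C.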
# [8] = Validation screen for inhibitors of Lassa infection (AID 463096); also: potency is read from the fitted curve at half-maximal effect
# [9] = Inducers of the Endoplasmic Reticulum Stress Response (ERSR) in human glioma: Validation (AID 504836; active = well fitted curve in the direction sought with a large enough effect; an effect the other way counts as inactive or inconclusive)
# Method in brief: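 Stably transfected U87-MG glioma cells carrying a GRP78-based luciferase sensor; 16 h compound incubation. Luminescence end-point read 10 min after Bright-Glo addition at room temperature.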
# [10] = target: Alpha-galactosidase (Coffea arabica) (UniProt Q42656); assay: Counterscreen for Glucocerebrosidase Inhibitors: qHTS Assay for Coffee Bean alpha-Galactosidase at pH 4.5 (AID 957; active = well fitted curve in the direction sought with a large enough effect; an effect the other way counts as inactive or inconclusive)
# Method in brief: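 Coffee bean enzyme (2 nM) with 80 uM 4-methylumbelliferyl alpha-D-galactopyranoside in 50 mM citric acid, 0.005% Tween-20, pH 4.5, 20 min at room temperature; compounds 0.7 nM–77 uM. Stopped at pH 10, fluorescence 365/440 nm; AC50 from Hill fits.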
# [11] = target: Alpha-galactosidase (Coffea arabica) (UniProt Q42656); assay: Counterscreen for Glucocerebrosidase Inhibitors: qHTS Assay for Coffee Bean alpha-Galactosidase at pH 5.9 (AID 998; active = well fitted curve in the direction sought with a large enough effect; an effect the other way counts as inactive or inconclusive)
# Method in brief: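 Green coffee bean enzyme (2 nM) with 4-methylumbelliferyl alpha-D-galactopyranoside (80 uM) in 50 mM citric acid, 0.005% Tween-20, pH 5.9, 20 min at room temperature; compounds 0.7 nM–77 uM. Stopped at pH 10, fluorescence Ex365/Em440; Hill-fit AC50.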
# [12] = Primary qHTS for inhibitors of SARS-S pseudo-typed particle cell entry (AID 1479145); also: potency is read from the fitted curve at half-maximal effect; nearly all actives have a fitted effect of over 45% in size
# [13] = Primary qHTS for Huh7 cytotoxicity: counterscreen for inhibitors of MERS-S pseudotyped particle cell entry (AID 1479147); details: outcome: dose series up to 57.1 µM unless noted
# [14] = Primary qHTS for Vero E6 cytotoxicity: counterscreen for inhibitors of SARS-S pseudo-typed particle cell entry (AID 1479150); details: outcome: dose series up to 57.1 µM unless noted
# [15] = VSVG counterscreen qHTS to identify inhibitors of SARS-CoV-2 cell entry (AID 1645847); also: potency is read from the fitted curve at half-maximal effect; nearly all actives have a fitted effect of over 65% in size
# Method in brief: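 Luminescence read after 48 h infection at 37 C with VSV-G-pseudotyped MLV particles, following 1 h compound exposure of Expi293F cells stably expressing human ACE2; scaled between bald particle and VSV-G particle wells.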
# Nucleoprotein (Lymphocytic choriomeningitis virus (strain Armstrong)), sequence (P09992 whole entry, looked up): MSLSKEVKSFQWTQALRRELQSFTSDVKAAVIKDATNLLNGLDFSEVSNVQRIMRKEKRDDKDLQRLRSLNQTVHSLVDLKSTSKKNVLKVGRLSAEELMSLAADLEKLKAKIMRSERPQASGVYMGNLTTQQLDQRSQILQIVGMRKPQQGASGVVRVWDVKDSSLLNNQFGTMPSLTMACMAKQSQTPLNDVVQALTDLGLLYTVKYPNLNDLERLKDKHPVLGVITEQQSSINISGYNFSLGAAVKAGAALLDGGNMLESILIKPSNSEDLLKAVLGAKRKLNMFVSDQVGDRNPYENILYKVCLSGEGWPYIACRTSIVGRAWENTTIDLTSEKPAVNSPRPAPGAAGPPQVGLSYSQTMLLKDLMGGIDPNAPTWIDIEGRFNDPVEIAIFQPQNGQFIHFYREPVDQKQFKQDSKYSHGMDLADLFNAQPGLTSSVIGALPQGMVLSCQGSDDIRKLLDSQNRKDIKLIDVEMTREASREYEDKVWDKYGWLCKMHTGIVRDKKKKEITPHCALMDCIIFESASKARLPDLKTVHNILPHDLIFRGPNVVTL
# Alpha-galactosidase (Coffea arabica), sequence (Q42656 whole entry, looked up): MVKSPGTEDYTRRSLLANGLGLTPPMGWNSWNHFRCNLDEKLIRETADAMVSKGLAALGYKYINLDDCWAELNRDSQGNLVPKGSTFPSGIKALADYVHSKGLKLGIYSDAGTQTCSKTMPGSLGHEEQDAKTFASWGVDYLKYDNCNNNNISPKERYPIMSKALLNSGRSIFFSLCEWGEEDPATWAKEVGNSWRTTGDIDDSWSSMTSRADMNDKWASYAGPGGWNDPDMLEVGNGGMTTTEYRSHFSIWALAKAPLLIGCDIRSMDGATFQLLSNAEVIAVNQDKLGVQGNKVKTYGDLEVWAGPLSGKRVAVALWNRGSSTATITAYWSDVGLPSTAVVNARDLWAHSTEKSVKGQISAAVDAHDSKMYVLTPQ
smiles,measurement,setting,value
O=C1NCc2c1c1c3ccccc3[nH]c1c1[nH]c3ccccc3c21,Potency,[1],inactive
same,Potency,[2],inactive
N#CC(c1ccnc(NCCc2cccnc2)n1)c1nc2ccccc2s1 (stereo unspecified),Potency,[1],inactive
same,Potency,[3],15.3 µM (active)
same,Potency,[4],inactive
same,Potency,[5],inactive
Nc1nc(NCCNc2ncc(-n3ccnc3)c(-c3ccc(Cl)cc3Cl)n2)ccc1[N+](=O)[O-],Potency,[1],inactive
same,Potency,[3],15.3 µM (active)
same,Potency,[4],inactive
same,"activity change, negative = inhibition",[5],-29.7%
Nc1ncnc2c1c(-c1cccc(OCc3ccccc3)c1)cn2C1CC(CN2CCCC2)C1 (stereo unspecified),Potency,[1],inactive
same,Potency,[3],27.3 µM (active)
same,Potency,[6],12.6 µM (active)
same,Potency,[5],14.1 µM (active)
C=C1C([C@@]2(C)C(OC(C)=O)CC(=O)O[C@@](C)(COC(C)=O)C2CC(=O)OC)C(OC=O)C(OC(=O)C(O)C(C)CC)[C@]2(C)C(c3ccoc3)CC(=O)C12O (stereo partly specified),Potency,[1],inactive
same,Potency,[2],inactive
C[C@]12CC[C@@H]3c4ccc(O)cc4CC[C@H]3[C@H]1[C@@H](O)[C@@H](O)[C@H]2O,Potency,[1],inactive
same,Potency,[3],inactive
same,Potency,[2],inactive
same,Potency,[4],inactive
same,Potency,[5],inactive
CCC[C@H]1NC(=O)[C@H](C)N(C)C(=O)C(C)(C)C(=O)C(C)NC(=O)[C@H](Cc2ccc(OC)cc2)N(C)C(=O)[C@H](C(C)C)N(C)C(=O)CNC(=O)[C@H](CC(C)C)N(C)C(=O)CNC(=O)[C@H]([C@@H](C)CC)OC(=O)[C@H]1C (stereo partly specified),Potency,[1],inactive
same,Potency,[2],inactive
O=C1OC(=O)C2C3CCC(O3)C12 (stereo unspecified),"activity change, negative = inhibition",[7]; at 57.5 µM (top of the series),0.66% (inactive) and -7.44% (inactive)
same,max response,[7]; measured here: cell count channel max response,-1.46% and -29.7%
same,max response,[7]; measured here: lipid channel max response,1.23% and -36.1%
same,Potency,[8],inactive
same,outcome,[9],inactive
same,Potency,[1],inactive
same,Potency,[3],12.6 µM (active)
CCCC(=O)NCCc1c2n(c3ccc(OC)cc13)CCCc1ccccc1-2,outcome,[10],inactive
same,outcome,[11],inactive
same,Potency,[8],inactive
same,outcome,[9],inactive
same,Potency,[1],inactive
same,Potency,[3],inactive
CN1CCCN(C(=O)c2cccc(-c3ccc(C=C4C(=O)Nc5ccc(Cl)cc54)o3)c2)CC1,Potency,[1],inactive
same,Potency,[2],inactive
COc1cc2nccc(Oc3ccc(NC(=O)NC4CC4)c(Cl)c3)c2cc1C(N)=O,Potency,[1],inactive
same,Potency,[3],19.3 µM (active)
same,Potency,[12],3.55 µM (active)
same,outcome,[13],inactive
same,outcome,[14],inactive
same,Potency,[4],inactive
same,"activity change, negative = inhibition",[5],-21.3%
same,Potency,[15],19.2 µM (active)
C=C1C(=CC=C2CCC[C@]3(C)[C@@H]([C@H](C)CCCC(C)(C)O)CC[C@@H]23)C[C@@H](O)C[C@@H]1O,Potency,[1],inactive
same,Potency,[2],inactive
O=c1[nH]nc(OCCCc2ccc(Cl)cc2)c(NCc2cccnc2)c1Br,Potency,[1],inactive
same,Potency,[3],inactive
same,Potency,[2],inactive
same,Potency,[4],inactive
same,"activity change, negative = inhibition",[5],-25.1%
OCc1ccc(-c2nn(Cc3ccccc3)c3ccccc23)o1,outcome,[10],inactive
same,outcome,[11],inactive
same,Potency,[8],4.47 µM (active)
same,outcome,[9],inactive
same,Potency,[1],inactive
same,Potency,[3],inactive
same,Potency,[2],inactive
same,"activity change, negative = inhibition",[5],-87.6%
COc1cc2ncnc(Nc3cccc(Cl)c3)c2cc1OC,outcome,[10],inactive
same,outcome,[11],inactive
same,Potency,[8],inactive
same,Potency,[1],inactive
same,Potency,[3],inactive
same,Potency,[2],inactive
same,Potency,[4],inactive
same,"activity change, negative = inhibition",[5],0.792%
Cc1ccc(S(=O)(=O)N[C@@H](Cc2ccccc2)C(=O)CCl)cc1,outcome,[10],inactive
same,outcome,[11],inactive
same,Potency,[8],7.08 µM (active)
same,outcome,[9],inactive
same,Potency,[1],inactive
same,Potency,[3],inactive
same,Potency,[2],inactive
same,Potency,[4],inactive
CC(C)NC[C@@H](O)c1ccc(O)c(O)c1,outcome,[9],inactive
same,Potency,[1],inactive
same,Potency,[3],inactive
same,Potency,[2],inactive
CC(C)n1cnc2c(NCCc3ccc(O)cc3)nc(-c3csc4ccccc34)nc21,Potency,[1],inactive
same,Potency,[3],inactive
same,Potency,[2],inactive
same,Potency,[4],inactive
same,"activity change, negative = inhibition",[5],-45.8%
O=c1cccc2c1c1cc[nH]c3ccc(=O)n2c31,Potency,[1],inactive
same,Potency,[2],inactive
COc1cc2c(c(OC)c1OC)-c1ccc(OC)c(=O)cc1C(N)CC2 (stereo unspecified),Potency,[1],inactive
same,Potency,[2],0.178 µM (active)
CC1OC(OC2CC(O)C3(CO)C4C(O)CC5(C)C(C6=CC(=O)OC6)CCC5(O)C4CCC3(O)C2)C(O)C(O)C1O (stereo unspecified),Potency,[1],inactive
same,Potency,[2],inactive
CC(N)(Cc1ccc(O)c(O)c1)C(=O)O (stereo unspecified),Potency,[8],inactive
same,outcome,[9],inactive
same,Potency,[1],inactive
same,Potency,[3],inactive
same,Potency,[2],inactive
O=c1c(-c2ccc(O)cc2)coc2cc(O)ccc12,outcome,[10],inactive
same,outcome,[11],inactive
same,Potency,[8],inactive
same,outcome,[9],inactive
same,Potency,[1],inactive
same,Potency,[3],inactive
same,Potency,[2],inactive
same,Potency,[4],inactive
same,Potency,[5],inactive
CCCCCC(O)c1cccc(OCc2ccc3ccccc3n2)c1 (stereo unspecified),Potency,[8],inactive
same,outcome,[9],inactive
same,Potency,[1],inactive
same,Potency,[3],inactive
same,Potency,[2],inactive
NC(N)=Nc1nc(CSCCC(N)=NS(N)(=O)=O)cs1,Potency,[1],inactive
same,Potency,[2],inactive
NC(=Nc1ccccc1)NC(=O)c1nc(Cl)c(N)nc1N,outcome,[10],inactive
same,outcome,[11],inactive
same,outcome,[9],inactive
same,Potency,[1],inactive
same,Potency,[3],inactive
same,Potency,[2],inactive
Cc1cc(Nc2cc(CN3CCOCC3)c3nc(C)c(Cc4ccc(Cl)cc4F)n3n2)n[nH]1,Potency,[1],inactive
same,Potency,[2],inactive
Fc1ccc(CNc2ncnc3ccc(F)cc23)cc1,Potency,[1],19.3 µM (active)
same,Potency,[3],inactive
same,Potency,[2],24.3 µM (active)
same,Potency,[5],8.91 µM (active)
O=C(O)Cc1ccc(O)c(O)c1,outcome,[10],inactive
same,outcome,[11],inactive
same,outcome,[9],inactive
same,Potency,[1],inactive
same,Potency,[3],inactive
same,Potency,[2],inactive
